Results as given in ChEMBL document CHEMBL1157539, “Thousands of chemical starting points for antimalarial lead identification” (Nature, 2010).

Tests used:
Type in all cases: functional
Plasmodium falciparum [1] = assay: GSK_TCMDC: Inhibition of Plasmodium falciparum 3D7 in whole red blood cells, using parasite LDH activity as an index of growth. Test compounds present at 2uM
Plasmodium falciparum [2] = assay: GSK_TCMDC: Inhibition of Plasmodium falciparum Dd2 in whole red blood cells, using parasite LDH activity as an index of growth. Test compounds present at 2uM
HepG2 = assay: GSK_TCMDC: Percent inhibition of human HepG2 cell line. Test compounds present at 10uM.

| Structure (SMILES) | Inhibition (Plasmodium falciparum [1]) | Inhibition (Plasmodium falciparum [2]) | Inhibition (HepG2) |
| --- | --- | --- | --- |
| Cc1cccc2nc(-c3cccc(-c4ccc(CNCc5cccc(N)c5)cc4)c3)[nH]c12.O=C(O)C(F)(F)F | 100% | 93% | 19% |
| CS(=O)(=O)CCNCc1cccc(-c2ccc3c(Nc4cc(O)c(Cl)cc4F)ccnc3c2)c1 | 100% | 100% | 9% |
| COc1ccc(C(=O)Nc2cc(Cl)c3c(c2)C2CCCN2CC3)cc1C(F)(F)F.Cl (configuration not stated) | 99% | 33% | 35% |
| CS(=O)(=O)CCNCc1nc(-c2ccc3c(Nc4ccc(F)c(O)c4)ccnc3c2)cs1 | 95% | 84% | 0% |
| O=C(Nc1n[nH]c2nc(-c3ccco3)c(Br)cc12)c1ccc(CN2CCCC2)cc1.O=C(O)C(O)C(O)C(=O)O | 100% | 53% | 1% |
| COc1ccc2nccc([C@@H](O)CN3CCC(NCc4nc5c(cc4Cl)OCC(=O)N5)C(F)C3)c2c1.Cl (some centres not stated) | 84% | 29% | 4% |
| COc1ccc(Br)cc1C1C2C(=O)N(c3ccc(Br)cc3)C(=O)C2C2(C(=O)O)CC(OCc3ccccc3)CN12 (configuration not stated) | 100% | 99% | 16% |
| CC(=NNC(=N)N)c1ccc2c(c1)Cc1ccccc1-2.Cl | 100% | 10% | 44% |
| CC1CN(c2ccc3occ(C(=O)Nc4ccc(-c5ccncc5)c(Cl)c4)c3c2)CC(C)N1C.Cl (configuration not stated) | 100% | 96% | 14% |
